Data published in PubChem BioAssay AID504546 (Broad Institute, 2011).
Results filed as inconclusive are left out. Activity calls are given as the source filed them.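 The calls were made as follows: active = every repeat run fits a falling-signal curve with half-maximal potency within ten times top tested dose; inconclusive = runs disagree, or flat moderate drop, or poor fit; inactive = every run inactive, including signal moving upward.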

Test: inhibition of ADP-Glo detection reagents, dose response, artefact control for CDK5 inhibitor project, biochemical, luminescence, cherry-picked samples, set 2 (AID 504546);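 also: 0% = DMSO wells and -100% = wells lacking ADP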
Conditions: ADP-Glo detection reagent counter screen, 5 uM ADP; series mostly up to 30 µM; activity change, negative = inhibition: at the top concentration

Structure (SMILES)	activity change, negative = inhibition
CC(C)n1cnc2c(Nc3ccc(F)c(Cl)c3)nc(NCCO)nc21	-2.2% (inactive)
O=C1NCCCc2c1oc1ccc(O)cc21	16.1% (inactive)
CC(C)[C@H](CO)N(Cc1cccc(F)c1)c1nc(Nc2cccc(Cl)c2)c2ncn(C(C)C)c2n1	0.324% (inactive)
CC(C)n1cnc2c(N(C)c3cccc(Cl)c3)nc(N(CCO)CCO)nc21	12.7% (inactive)
COc1ccc(Nc2nccc(-c3ccc([N+](=O)[O-])cc3)n2)cc1	-11.6% (inactive)
ON=C1c2ccccc2-c2ccc(O)cc21	-4.06% (inactive)
OCCCNc1nccc(-c2cc(Nc3cccc(Cl)c3)ncn2)n1	5.63% (inactive)
CCc1cc(C(=O)c2ccc(OC)cc2)c(N)s1	15.9% (inactive)
CC(C)n1cnc2c(Nc3cccc(Cl)c3)nc(NCCCO)nc21	-8.77% (inactive)
CCN1C(=O)/C(=C2/Sc3ccc(OC)cc3N2C)SC1=Nc1cccc(O)c1	11.8% (inactive)
CC(C)n1cnc2c(Nc3cccc(Cl)c3)nc(N(CCO)CCCO)nc21	3.17% (inactive)
Nc1ncnc2c1ncn2C1OC(CO)C(O)C1O (stereo unspecified)	12.3% (inactive)
CN1CCN(C(=O)c2ccc3c(c2)NC(=O)/C(=C/c2ccccc2)S3)CC1	16.2% (inactive)
Clc1cncc(Cl)c1N/N=C/c1ccncc1	-4.29% (inactive)
CC(C)n1cnc2c(Nc3ccc(C(=O)O)cc3)nc(Cl)nc21	5.34% (inactive)
O=C1Nc2cc(C(=O)N3CCC(N4CCCCC4)CC3)ccc2S/C1=C\c1ccccc1	-9.15% (inactive)
